Measurements from the supplement of paper PMC6089552.
Hit rate of the full screen: of about 3,200 compounds, about 300 (9.4%) showed activity. The list comes from a sample in which actives are over-represented; it also holds similar structures and randomly drawn compounds.

System: A673/TR/shEF
Experiment: cell viability (LOESS-normalised, relative to median of negative controls) (log2 ratio); higher = more viable cells (less compound effect), active = hit call of the paper (over 3 MAD below the median)
Conditions: treatment time: 72 h
Method in brief: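 Viability of A673/TR/shEF Ewing sarcoma cells was determined by CellTiter-Glo luminescence. The cells, at 1,500 per well in 384-well plates, were grown with or without doxycycline from 24 h before compound addition to switch on EWS-FLI1 shRNA knockdown, then exposed for three days to library compounds at two or more concentrations or to DMSO controls. Signals were LOESS-corrected plate by plate, normalised to the negative-control median and log2-transformed.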

[1] = 0.103 µM, library screen: screen3, EWS-FLI1 expression: high (no doxycycline)
[2] = 0.103 µM, library screen: screen3, EWS-FLI1 expression: low (doxycycline-induced shRNA knockdown)
[3] = 0.308 µM, library screen: screen3, EWS-FLI1 expression: high (no doxycycline)
[4] = 0.308 µM, library screen: screen3, EWS-FLI1 expression: low (doxycycline-induced shRNA knockdown)
[5] = 0.926 µM, library screen: screen3, EWS-FLI1 expression: high (no doxycycline)
[6] = 0.926 µM, library screen: screen3, EWS-FLI1 expression: low (doxycycline-induced shRNA knockdown)
[7] = 2.8 µM, library screen: screen3, EWS-FLI1 expression: high (no doxycycline)
[8] = 2.8 µM, library screen: screen3, EWS-FLI1 expression: low (doxycycline-induced shRNA knockdown)
[9] = 8.3 µM, library screen: screen3, EWS-FLI1 expression: high (no doxycycline)
[10] = 8.3 µM, library screen: screen3, EWS-FLI1 expression: low (doxycycline-induced shRNA knockdown)
[11] = 25 µM, library screen: screen3, EWS-FLI1 expression: high (no doxycycline)
[12] = 25 µM, library screen: screen3, EWS-FLI1 expression: low (doxycycline-induced shRNA knockdown)
[13] = 0.25 µM, library screen: screen2, EWS-FLI1 expression: high (no doxycycline)
[14] = 0.25 µM, library screen: screen2, EWS-FLI1 expression: low (doxycycline-induced shRNA knockdown)
[15] = 2.5 µM, library screen: screen2, EWS-FLI1 expression: high (no doxycycline)
[16] = 2.5 µM, library screen: screen2, EWS-FLI1 expression: low (doxycycline-induced shRNA knockdown)
[17] = 0.025 µM, library screen: screen1, EWS-FLI1 expression: high (no doxycycline)
[18] = 0.025 µM, library screen: screen1, EWS-FLI1 expression: low (doxycycline-induced shRNA knockdown)
[19] = 0.25 µM, library screen: screen1, EWS-FLI1 expression: high (no doxycycline)
[20] = 0.25 µM, library screen: screen1, EWS-FLI1 expression: low (doxycycline-induced shRNA knockdown)
[21] = 2.5 µM, library screen: screen1, EWS-FLI1 expression: high (no doxycycline)
[22] = 2.5 µM, library screen: screen1, EWS-FLI1 expression: low (doxycycline-induced shRNA knockdown)
[23] = 25 µM, library screen: screen1, EWS-FLI1 expression: high (no doxycycline)
[24] = 25 µM, library screen: screen1, EWS-FLI1 expression: low (doxycycline-induced shRNA knockdown)

Measured: cell viability (log2)

Cc1c(N)nc(C(CC(N)=O)NCC(N)C(N)=O)nc1C(=O)NC(C(=O)NC(C)C(O)C(C)C(=O)NC(C(=O)NCCc1nc(-c2nc(C(=O)NCCC[S+](C)C)cs2)cs1)C(C)O)C(O[C@@H]1O[C@@H](CO)[C@@H](O)[C@H](O)[C@@H]1O[C@H]1O[C@H](CO)[C@@H](O)[C@H](OC(N)=O)[C@@H]1O)c1cnc[nH]1 (stereo partly specified)
inactive: [1] 0.0914 | [2] 0.135 | [3] 0.115 | [4] 0.0961 | [5] 0.0288 | [6] 0.0331 | [7] 0.152 | [8] 0.1 | [9] 0.12 | [10] 0.0649 | [11] 0.18 | [12] 0.0742

O=C(CCCN1CCC2(CC1)C(=O)N(CCc1ccc(N=C=S)cc1)CN2c1ccccc1)c1ccc(F)cc1
inactive: [13] 0.156 | [14] 0.15 | [15] 0.122 | [16] 0.0672

C[C@@]12C(=O)OC(=O)[C@]1(C)[C@H]1CC[C@@H]2O1
inactive: [17] 0.0446 | [18] 0.00348 | [19] 0.0474 | [20] -0.0807 | [13] 0.254 | [14] 0.0884 | [21] 0.0534 | [22] 0.0478 | [15] 0.0871 | [16] 0.00613 | [23] 0.0285 | [24] -0.0214

CC1(C(=O)O)C2CCC(O2)C1(C)C(=O)O (stereo unspecified)
active: [23] -0.932 | [24] -0.597
inactive: [17] 0.144 | [18] -0.0798 | [19] 0.0748 | [20] -0.099 | [13] 0.137 | [14] 0.0724 | [21] -0.00382 | [22] -0.0912 | [15] 0.0145 | [16] 0.0152

N[C@@]1(C(=O)O)CC[C@@H](C(=O)O)C1
inactive: [13] 0.102 | [14] 0.109 | [15] 0.101 | [16] 0.133

S=C(NC1CCCCC1)N1CCC(c2cnc[nH]2)CC1
inactive: [13] 0.127 | [14] 0.0827 | [15] 0.121 | [16] 0.058

CCC(C)c1cnc(CC(C)C)c(=O)n1O (stereo unspecified)
inactive: [19] 0.088 | [20] 0.0724 | [21] 0.0675 | [22] 0.0404

CCOC(=O)c1cncn1C(C)c1ccccc1 (stereo unspecified)
inactive: [1] 0.148 | [2] 0.103 | [3] 0.128 | [4] 0.0765 | [5] 0.0647 | [6] 0.0966 | [7] 0.203 | [8] 0.0919 | [9] 0.131 | [10] 0.046 | [11] 0.154 | [12] 0.157

N#C/C(=C\c1cccc(O)c1)C(=O)O
inactive: [19] 0.0765 | [20] 0.115 | [21] 0.0856 | [22] 0.0942

CC[C@H]1CN2CCc3cc(OC)c(OC)cc3[C@@H]2C[C@@H]1C[C@H]1NCCc2cc(OC)c(OC)cc21
active: [13] -0.895 | [14] -0.442 | [21] -1.08 | [22] -0.152 | [15] -2.19 | [16] -1.21 | 25 µM, library screen: screen2, EWS-FLI1 expression: high (no doxycycline) -2.91 | 25 µM, library screen: screen2, EWS-FLI1 expression: low (doxycycline-induced shRNA knockdown) -1.84
inactive: 0.025 µM, library screen: screen2, EWS-FLI1 expression: high (no doxycycline) 0.187 | 0.025 µM, library screen: screen2, EWS-FLI1 expression: low (doxycycline-induced shRNA knockdown) 0.0478 | [19] 0.11 | [20] 0.116

COc1cc2c(cc1OC)C(C)NCC2 (stereo unspecified)
inactive: [19] 0.121 | [20] 0.123 | [21] 0.193 | [22] 0.143

COc1cc2c(cc1O)CCNC2C (stereo unspecified)
inactive: [19] -0.0405 | [20] -0.0233 | [21] 0.0226 | [22] 0.0664

Clc1ccc(Cl)cc1
inactive: [19] 0.0995 | [20] 0.0885 | [21] 0.0618 | [22] 0.0905

COC1C(O)C(O[C@H]2CC[C@]3(C=O)C4C(CC[C@]3(O)C2)[C@@]2(O)CC[C@H](C3=CC(=O)OC3)[C@@]2(C)C[C@H]4OC(C)=O)OC(C)C1OC(C)=O (stereo partly specified)
inactive: [19] 0.109 | [20] 0.146 | [21] 0.0847 | [22] 0.082

C[C@@H]1O[C@@H](O[C@H]2C[C@@H](O)[C@]3(CO)[C@H]4[C@H](O)C[C@]5(C)[C@@H](C6=CC(=O)OC6)CC[C@]5(O)[C@@H]4CC[C@]3(O)C2)[C@H](O)[C@H](O)[C@H]1O
active: [19] -2.32 | [20] -1.95 | [13] -0.747 | [14] -0.523 | [21] -3.06 | [22] -3.54 | [15] -4.02 | [16] -3.81

COc1cc2c(cc1OC)[C@@]13CCN4CC5=CCO[C@H]6CC(=O)N2[C@H]1[C@H]6[C@H]5C[C@H]43
inactive: [19] 0.0057 | [20] 0.0368 | [21] 0.098 | [22] -0.0757

CNc1ccc2oc(C[C@@H]3OC4(CC[C@@H]3C)O[C@H](C(C)C(=O)c3ccc[nH]3)[C@H](C)C[C@H]4C)nc2c1C(=O)O (stereo partly specified)
inactive: [19] 0.111 | [20] 0.0323 | [14] 0.0959 | [21] -0.0263 | [22] -1.11 | [16] 0.1
active: [13] -0.082 | [15] -0.175

C/C=C/c1ccc2c(c1)OCO2
inactive: [19] 0.0443 | [20] -0.0135 | [21] 0.1 | [22] 0.0835

C#CCOC(=O)C1=CCCN(C)C1
inactive: [13] 0.0844 | [14] 0.129 | [15] 0.0951 | [16] 0.11

CCCCCCCCCCCCCCCC[n+]1ccccc1
active: [21] -1.66 | [22] -2.21
inactive: [19] 0.0178 | [20] -0.00413

Nc1ncnc2c1ncn2C1OC2COP(O)(=S)OC2C1O (stereo unspecified)
inactive: [13] 0.0926 | [14] 0.132 | [15] 0.0861 | [16] 0.0676

CN[C@@H]1C[C@@H](c2ccc(Cl)c(Cl)c2)c2ccccc21
inactive: [13] 0.0875 | [14] 0.13 | [15] 0.173 | [16] 0.199

CN[C@@H](Cc1c[nH]c2ccccc12)C(=O)O
inactive: [19] 0.064 | [20] 0.0774 | [21] 0.156 | [22] 0.0411

C=CCC1(C(C)CCC)C(=O)NC(=S)NC1=O (stereo unspecified)
inactive: [19] 0.103 | [20] 0.0758 | [21] 0.146 | [22] 0.0138

COC1C[C@H](O[C@H]2CC[C@]3(C)C4CC[C@]5(C)[C@@H](C6=CC(=O)OC6)CC[C@]5(O)C4CC[C@]3(O)C2)OC(C)[C@H]1O (stereo partly specified)
active: [19] -0.209 | [20] -0.262 | [21] -3.79 | [22] -2.17

C/C=C(/C)C(=O)O[C@H]1CC[C@@]2(C)[C@@H]3CC[C@H]4[C@]5(O)C[C@H](O)[C@@]6(O)[C@@H](CN7C[C@@H](C)CC[C@H]7[C@@]6(C)O)[C@]5(O)C[C@@]42O[C@]13O
inactive: [19] 0.0954 | [20] 0.0385 | [21] 0.186 | [22] -0.0784

CC[C@@H](C)C(=O)O[C@H]1[C@H](O)[C@H]2[C@@H](CN3C[C@@H](C)CC[C@H]3[C@@]2(C)O)[C@@H]2C[C@]34O[C@]5(O)[C@@H](OC(=O)[C@@](C)(O)CC)CC[C@@]3(C)[C@@H]5[C@@H](OC(C)=O)[C@@H](OC(C)=O)[C@H]4[C@@]21O
inactive: [19] -0.0817 | [20] -0.0114 | [21] 0.16 | [22] -0.013

COc1ccc(C[C@H]2NC[C@H](O)[C@H]2OC(C)=O)cc1
active: [19] -0.49 | [20] -0.228 | [21] -2.24 | [22] -1.04

CO[C@H]1C[C@H](O[C@H]2CCC3(C=O)C4CCC5(C)C(C6=CC(=O)OC6)CCC5(O)C4CC[C@]3(O)C2)O[C@H](C)[C@H]1O (stereo partly specified)
active: [19] -0.95 | [20] -1.15 | [21] -3.9 | [22] -3.2

CC1O[C@H](O[C@H]2C[C@@H](O)[C@]3(CO)C4C(O)C[C@]5(C)C(C6COC(=O)C6)CC[C@]5(O)C4CC[C@]3(O)C2)C(O)C(O)[C@H]1O (stereo partly specified)
inactive: [13] 0.151 | [14] 0.0734 | [15] 0.15 | [16] 0.134

CN1C2CCC1CC(OC(=O)C(CO)c1ccccc1)C2 (stereo unspecified)
inactive: [13] 0.252 | [14] 0.166 | [15] 0.123 | [16] 0.223

C[C@@H]1O[C@@H](O[C@H]2CC[C@]3(C=O)[C@H]4CC[C@]5(C)[C@@H](C6=CC(=O)OC6)CC[C@]5(O)[C@@H]4CC[C@]3(O)C2)[C@H](O)[C@H](O)[C@H]1O
active: [21] -3.36 | [22] -3.89
inactive: [19] 0.0221 | [20] 0.0427

CC(=O)OCC1=C(C(=O)O)N2C(=O)[C@@H](NC(=O)CCCC(N)C(=O)O)C2SC1 (stereo partly specified)
inactive: [19] 0.128 | [20] 0.143 | [21] 0.14 | [22] -0.0301

C[C@@H]1CC[C@H]2[C@@H](C)C(=O)O[C@@H]3OC4(C)CC[C@@H]1[C@]32OO4
inactive: [19] 0.0266 | [20] 0.0821 | [21] 0.0419 | [22] -0.14

CC(=O)Oc1ccc(C=Cc2cc(OC(C)=O)cc(OC(C)=O)c2)cc1
inactive: [19] 0.101 | [20] 0.0764 | [21] 0.00309 | [22] 0.228

CC(Cc1ccc(OCC(=O)O)cc1)NCC(O)c1cccc(Cl)c1 (stereo unspecified)
inactive: [13] 0.122 | [14] 0.143 | [15] 0.229 | [16] 0.136

C[C@]12C=CC(=O)C=C1CC[C@@H]1[C@@H]2CC[C@]2(C)C(=O)CC[C@@H]12
inactive: [19] 0.0143 | [20] 0.0386 | [21] -0.0049 | [22] 0.0547
